Test results as given in PubChem BioAssay AID1159580 (chemical genetic matrix, 2015).
Among all 5,500 compounds or so, about 2,000 (36%) were called active. Roughly 18% stayed inconclusive and do not appear here. Cut-off read from the data, not from the text of the source: active = normalized growth mostly below about 0.91 (no sharp cut-off); inconclusive = no clear call, values can overlap the other calls; inactive = mostly above about 0.92. The list shows a part of the results.

Experiment: chemical genetic growth profiling, strain panel (AID 1159580);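 note: tested at 20 µM; growth read once vehicle control cultures reached saturation at 30 °C; 1 = growth at the plate median or of vehicle wells; lower values mean less growth of the strain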
Settings: S. cerevisiae deletion strains, growth OD
[1] = locus YAL040C, strain CLN3, hits give low values
[2] = locus YDR363W, strain ESC2, hits give low values
[3] = locus YER002W, strain NOP16, hits give low values
[4] = locus YNL175C, strain NOP13, hits give low values
[5] = locus YNL197C, strain WHI3, hits give low values
[6] = locus YNL224C, strain SQS1, hits give low values
[7] = locus YOR083W, strain WHI5 (second series), hits give low values

Measured: normalized growth

O=C(O)[C@H]1NCCC[C@H]1C(=O)O
inactive: [1] 1.06 | locus YCL061C, strain MRC1 (second series), hits give low values 0.986 | locus YDR150W, strain NUM1, hits give low values 1.01 | [2] 0.991 | [3] 0.993 | locus YMR263W, strain SAP30, hits give low values 0.99 | locus YMR307W, strain GAS1, hits give low values 0.991 | locus YNL128W, strain TEP1, hits give low values 0.994 | [4] 1 | [5] 0.982 | [6] 0.999 | [7] 0.984 | locus YPL055C, strain LGE1, hits give low values 1 | locus YPL241C, strain CIN2, hits give low values 0.996

N[C@@H](CS(=O)O)C(=O)O
inactive: [1] 0.98 | [2] 1.01 | [3] 0.98 | locus YGR078C, strain PAC10, hits give low values 1.01 | locus YGR229C, strain SMI1, hits give low values 0.954 | [4] 0.987 | [5] 1.02 | [6] 1.02 | [7] 1.02
